Test [1] is described as follows: qHTS assay to identify small molecule agonists of the constitutive androstane receptor (CAR) signaling pathway - cell viability counter screen (AID 1224836). Note: nearly all actives have a fitted effect of over 45% in size. In short, it runs like this: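 Viability read-out: CellTiter-Fluor fluorescence after 23 h compound exposure at 37 C/5% CO2 in double-stable HepG2-CYP2B6-hCAR cells, with PK11195 present at 0.75 uM final; compounds tested in 15-point titration.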
A general note: In qHTS, concentration-response curves come from the screen itself.

The nature of test [2]: qHTS assay to identify small molecule antagonists of the constitutive androstane receptor (CAR) signaling pathway - cell viability counter screen (AID 1224837). Note: nearly all actives have a fitted effect of over 45% in size. In short, it runs like this:
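Using CellTiter-Fluor, viability is scored in HepG2 cells stably carrying hCAR and a 2.2kb CYP2B6 reporter after 23 hr compound exposure across 15 concentrations, with CITCO present at 50 nM.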

Test [3] concerns the target Nuclear receptor subfamily 1 group I member 3 (Homo sapiens) (UniProt Q14994). In words: qHTS assay to identify small molecule antagonists of the constitutive androstane receptor (CAR) signaling pathway (AID 1224838).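 Note: HepG2 cells stably expressing hCAR with CYP2B6 luciferase reporter stimulated by CITCO; nearly all actives have a fitted effect of over 40% in size.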 In short, it runs like this: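 Reporter luminescence was quantified after 24 h exposure of hCAR/CYP2B6-2.2kb double-stable HepG2 cells to compounds at 15 concentrations in the presence of 50 nM CITCO final.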

Test [4] shares this target. In words: qHTS assay to identify small molecule agonists of the constitutive androstane receptor (CAR) signaling pathway (AID 1224839).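 Note: HepG2 cells stably carrying human CAR and a CYP2B6 luciferase reporter; nearly all actives have a fitted effect of over 15% in size.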 In short, it runs like this:
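Luminescence read-out (ONE-Glo, 30 min, room temperature) from double-stable HepG2-CYP2B6-hCAR cells exposed 24 h to 15-point compound series in presence of 0.75 uM PK11195 final.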

Test [5] is described as follows: qHTS assay to identify small molecule antagonists of the estrogen related receptor signaling pathway with the pleiotropic PPARgamma coactivator (PGC) from Tox21 10K library - cell viability counter screen (AID 1224840; active = well fitted cell-killing curve with a large enough effect in the repeat runs, not every such curve was filed as active; note: nearly all actives have a fitted effect of over 40% in size). The gist of the method:
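Here the PGC/ERR cells serve as a cytotoxicity control: they are exposed to compounds for 17.5 hours at 37 C, and live-cell signal is quantified using CellTiter-Fluor fluorescence.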

The nature of test [6]: qHTS assay to identify small molecule antagonists of the estrogen related receptor signaling pathway with the pleiotropic PPARgamma coactivator (PGC) from Tox21 10K library (AID 1224841; call rule not given here; note: actives are mostly falling curves and most rising ones were filed inactive; nearly all actives have a fitted effect of over 50% in size). In short, it runs like this: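 Each well held 2,000 PGC/ERR cells, pre-incubated six hours (37 C, 5% CO2). Test substances in DMSO were added by pin tool and left for 18 h at 37 C before luciferase detection by One-Glo.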

The nature of test [7]: qHTS assay to identify small molecule agonists of the estrogen related receptor signaling pathway with the pleiotropic PPARgamma coactivator (PGC) from Tox21 10K library (AID 1224842). Note: nearly all actives have a fitted effect of over 15% in size. The gist of the method: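 PGC/ERR reporter cell line, 2,000 cells per well, incubated 6 h at 37 C before 23 nL compound in DMSO was added. After 18 h at 37 C, One-Glo luminescence read following 30 min at room temperature.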

Test [8] deals with Thyrotropin receptor (Homo sapiens) (UniProt P16473). In words: qHTS assay to identify small molecule agonists of the thyroid stimulating hormone receptor (TSHR) signaling pathway (AID 1224843; calls by dose curve; note: nearly all actives have a fitted effect of over 45% in size). The gist of the method: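 Steps: seed 800 TSHR-HEK293 cells per well; add test compound and hold 30 min at ambient temperature; dispense cAMP-d2 then anti-cAMP cryptate; incubate 1 h at ambient; measure fluorescence intensity.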

Test [9] can be described thus: qHTS assay to identify small molecule agonists of the hypoxia (HIF-1) signaling pathway - cell viability counter screen (AID 1224844; calls by dose curve; note: nearly all actives have a fitted effect of over 50% in size). The gist of the method:
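Multiplexed with the HRE beta-lactamase assay, this viability read used CellTiter-Glo luminescence (30 min, RT) on HRE-bla ME-180 cells treated 17 hrs with compounds in 0.5% dialyzed FBS medium.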

Test [10] in a line: qHTS assay to identify small molecule agonists of H2AX (AID 1224845; active = well fitted activation curve with a large enough effect in the signal ratio in the repeat runs, not every such curve was filed as active; the % refers to the signal ratio). The gist of the method:
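Wild-type CHO-K1 cells, plated overnight, exposed 3hr at 37C to 15 concentrations (0.76% DMSO final). Lysed, then HTRF anti-pH2AX (S139) cryptate and anti-H2AX-d2 antibodies, 24 hr room temperature; 665/620 nm emission read.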

Test [11] in a line: qHTS assay to identify small molecule agonists of the hypoxia (HIF-1) signaling pathway (AID 1224846; active = well fitted activation curve with a large enough effect in the signal ratio in the repeat runs, not every such curve was filed as active; the % refers to the signal ratio). The gist of the method: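 Hypoxia-pathway activation was scored as increased beta-lactamase from an HRE-controlled reporter in ME-180 cells; plated at 2,000 cells per well with 0.5% dialyzed FBS, they were exposed 17 hrs to compounds and then given CCF4-AM.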
Test [12] is described as follows: qHTS assay to identify small molecule agonists of H2AX - cell viability counter screen (AID 1224847; calls by dose curve; note: top concentration of the series differs between compounds; nearly all actives have a fitted effect of over 30% in size). The gist of the method:
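CHO-K1 wt, 1000 cells/well, o/n 37C; cpds 15 conc, 3 h 37C, 0.76% DMSO; CellTiter-Glo, 30 min RT, luminescence.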

The nature of test [13]: qHTS assay to identify small molecule agonists of the estrogen related receptor (ERR) signaling pathway from Tox21 library (AID 1224849; calls by dose curve; note: nearly all actives have a fitted effect of over 15% in size). Particulars: ERR reporter cell line, ONE-Glo luciferase, 18 h. The gist of the method: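 Six hours post-seeding at 37 C/5% CO2, ERR cells receive DMSO-solubilised compounds; after 18 h at 37 C, ONE-Glo reagent is applied and luminescence recorded.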

Test [14] can be described thus: qHTS RealTime-Glo MT Cell Viability Assay in HepG2 cells - 24 hour (AID 1224867). Note: nearly all actives have a fitted effect of over 50% in size. The gist of the method: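 Real-time, nonlytic viability: 600 HepG2 cells/well mixed with NanoLuc enzyme plus prosubstrate; 5 h settle, compound (DMSO) added by pintool; luminescence monitored over 40 h at 37 C.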
Test [15] in a line: qHTS RealTime-Glo MT Cell Viability Assay in HEK293 cells - 32 hour (AID 1224868). Note: nearly all actives have a fitted effect of over 50% in size. Note: potency is the fitted concentration of half-maximal effect. In short, it runs like this:
(§1)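 Cells + reagent dispensed (600 cells/well, HEK293) → 5 h at 37 C/5% CO2 → 23 nL compound in DMSO pinned → 40 h at 37 C → luminescence read at 0, 8, 16, 24, 32, 40 h.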

Test [16] can be described thus: A CellTox Green Cytotoxicity Assay to monitor cytotoxicity in HEK293 cells - 0 hour (AID 1224869). Note: nearly all actives have a fitted effect of over 50% in size. In short, it runs like this: (§2)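 Seeding of HEK293 cells together with cytotoxicity dye preceded a 5 h incubation at 37 C/5% CO2. Test compounds in DMSO were then added and fluorescence monitored across 40 h.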
Test [17] is described as follows: qHTS RealTime-Glo MT Cell Viability Assay in HepG2 cells - 40 hour (AID 1224870). Note: nearly all actives have a fitted effect of over 50% in size. In short, it runs like this: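 HepG2 cells (600/well) mixed with RealTime-Glo MT reagent, settled 5 h at 37 C/5% CO2 before compound addition. Nonlytic NanoLuc luminescence from viable-cell prosubstrate reduction read repeatedly during 40 h treatment at 37 C.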
Test [18] can be described thus: A CellTox Green Cytotoxicity Assay to monitor cytotoxicity in HEK293 cells - 40 hour (AID 1224871). Note: nearly all actives have a fitted effect of over 45% in size. The gist of the method: as §2
A short description of test [19]: qHTS assay to identify small molecule antagonists of the estrogen related receptor (ERR) signaling pathway from Tox21 library (AID 1224848). Note: nearly all actives have a fitted effect of over 50% in size. In short, it runs like this: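 Luminescent reporter read-out (ONE-Glo) from NTP's ERR cell line after 18 h treatment at 37 C with DMSO-dissolved Tox21 compounds; cells pre-plated 6 h beforehand at 2,000 per well.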
Test [20] can be described thus: qHTS RealTime-Glo MT Cell Viability Assay in HEK293 cells - 16 hour (AID 1224872). Note: nearly all actives have a fitted effect of over 50% in size. Note: potency is the fitted concentration of half-maximal effect. In short, it runs like this:
as §1

Several values for one entry are separate records, joined by “and”; a condition that tells them apart may be missing. Equal values may be shown once. Values without a mark were called inactive. Results filed as inconclusive are left out. Activity calls are given as the source filed them. Unless noted, calls come from the whole dose curve; as a rule, active = well fitted curve in the direction sought with a large enough effect in the repeat runs; inconclusive = weak or mixed curves; inactive = no such curve, though single readings can be large; an effect the other way counts as inactive or inconclusive.
% is set by controls: 0 for no effect and ±100 for the full control effect.

Sequence of Nuclear receptor subfamily 1 group I member 3 (Homo sapiens) (Q14994 whole entry, looked up): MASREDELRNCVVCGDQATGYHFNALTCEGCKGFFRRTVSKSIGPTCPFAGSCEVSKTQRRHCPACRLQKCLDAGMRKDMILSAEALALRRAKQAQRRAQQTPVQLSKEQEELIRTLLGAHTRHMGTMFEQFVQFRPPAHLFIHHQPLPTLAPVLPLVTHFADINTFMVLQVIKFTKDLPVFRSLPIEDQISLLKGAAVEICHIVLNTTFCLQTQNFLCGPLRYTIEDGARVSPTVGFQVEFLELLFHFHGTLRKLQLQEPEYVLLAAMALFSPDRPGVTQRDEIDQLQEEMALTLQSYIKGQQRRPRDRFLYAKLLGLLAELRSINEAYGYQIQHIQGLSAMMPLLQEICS
Sequence of Thyrotropin receptor (Homo sapiens) (P16473 whole entry, looked up): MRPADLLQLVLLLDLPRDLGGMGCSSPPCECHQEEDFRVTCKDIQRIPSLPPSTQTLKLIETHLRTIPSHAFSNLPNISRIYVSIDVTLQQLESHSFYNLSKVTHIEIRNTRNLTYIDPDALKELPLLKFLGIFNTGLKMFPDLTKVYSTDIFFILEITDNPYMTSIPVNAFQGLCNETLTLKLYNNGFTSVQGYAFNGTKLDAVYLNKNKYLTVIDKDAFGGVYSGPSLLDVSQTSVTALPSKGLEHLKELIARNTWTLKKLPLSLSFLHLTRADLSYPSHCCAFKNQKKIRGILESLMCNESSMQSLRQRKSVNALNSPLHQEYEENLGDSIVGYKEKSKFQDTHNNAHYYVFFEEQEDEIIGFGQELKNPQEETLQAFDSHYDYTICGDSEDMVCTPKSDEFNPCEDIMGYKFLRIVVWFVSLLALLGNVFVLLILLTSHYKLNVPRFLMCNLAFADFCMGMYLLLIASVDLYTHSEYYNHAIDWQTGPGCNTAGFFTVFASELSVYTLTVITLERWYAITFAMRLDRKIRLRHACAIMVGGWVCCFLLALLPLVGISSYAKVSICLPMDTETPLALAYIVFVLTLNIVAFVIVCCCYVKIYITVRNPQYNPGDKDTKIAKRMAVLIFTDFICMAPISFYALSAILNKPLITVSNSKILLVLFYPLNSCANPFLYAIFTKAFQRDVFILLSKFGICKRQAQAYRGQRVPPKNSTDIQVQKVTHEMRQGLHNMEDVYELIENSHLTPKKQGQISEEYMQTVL

As to `CCN(CC)C(=O)Nc1ccc(OCC(O)CNC(C)(C)C)c(C(C)=O)c1` (configuration not stated), the Potency result in test [1], in test [2], in [3], in test [4], in test [5] and in test [6] was “inactive” each time. For the same compound, the Potency entry in test [7], in [8], in test [9], in test [10], in test [11] and in [12] was “inactive” each time. Also, the Potency result in test [14], in test [15], in [16], in [17] and in [18] was “inactive” throughout. In addition, the activity change, positive = activation in [13] (at 42.5 µM (top of the series)) was -6.6%.

As for `OCC(CO)N[C@H]1C[C@](O)(CO)[C@@H](O)[C@H](O)[C@H]1O`, the Potency entry in [1], in [2], in [3], in test [4], in [5] and in [6] was “inactive” in each case. Besides, the Potency result in [7], in test [8], in [9], in test [10], in test [11] and in test [12] was “inactive” in each case. The Potency result in test [19], in test [14], in test [15], in test [16], in [18] and in [20] was “inactive” throughout. The activity change, positive = activation in test [13] (at 42.5 µM (top of the series)) was 2.44%.

As for `COC(c1ccccc1)(c1ccccc1)[C@H](Oc1nc(C)cc(C)n1)C(=O)O`, the Potency result in test [1], in test [2], in test [3], in test [4], in test [5] and in test [6] was “inactive” in each case. For the same compound, the Potency entry in [7], in test [8], in test [9], in test [10], in test [11] and in test [12] was “inactive” in each case. The Potency entry in test [19], in test [14], in [15], in test [17], in [18] and in test [20] was “inactive” throughout. For the same compound, the activity change, positive = activation in [13] (at 42.5 µM (top of the series)) is 0.278%.

Turning to `O=C(O)c1cc(Cl)cc(Cl)c1`, the Potency entry in test [1], in test [2], in test [3], in test [4], in [5] and in [6] was “inactive” each time. Moreover, the Potency result in test [7], in test [8], in test [9], in test [10], in [11] and in test [12] was “inactive” in each case. Further, the Potency entry in test [14], in test [15], in [16] and in test [18] was “inactive” throughout. Further, the activity change, positive = activation in [13] (at 92.4 µM (top of the series)) was -3.61%.

Consider `OCCN1CCNCC1`, for which the Potency entry in test [1], in [2], in test [3], in [4], in test [5] and in test [6] was “inactive” each time. Besides, the Potency entry in test [7], in test [8], in [9], in [10], in test [11] and in [12] was “inactive” each time. Besides, the Potency entry in test [19], in test [14], in test [16], in test [17] and in test [18] was “inactive” throughout. Moreover, in test [13] (at 92.4 µM (top of the series)), the activity change, positive = activation is 9.65% and -11.4%. The Potency is 7.9 µM (active) in [15] and 15.8 µM (active) in test [20].

Regarding `CC[C@@H](N)CO`, the Potency result in test [1], in test [2], in test [3], in test [4], in test [5] and in [6] was “inactive” throughout. For the same compound, the Potency entry in [7], in [8], in test [9], in [10], in [11] and in test [12] was “inactive” each time. The Potency result in test [19], in [14], in test [15], in test [16], in test [17] and in test [18] was “inactive” throughout. Besides, in test [13] (at 92.4 µM (top of the series)), the activity change, positive = activation is -0.0387%.

Source of the values: PubChem BioAssay (Tox21).
